Drawing on ChEMBL document CHEMBL4513135, “CO-ADD screening of IQOG CSIS (Spain) compounds”, this text covers Inhibition for 37 compounds.

One assay concerns Klebsiella pneumoniae. The conditions noted are these: Concentration 32 ug.mL-1, ASSAY_TEST Inhibition of Bacterial Growth, detection method Absorption (OD600), MEDIA CAMHB, plate type 384well, NBS, CORNING #3640, time 18 hr.
The test system of the next assay is Candida albicans. The conditions noted are these: 32 ug/mL.
The subject of the next assay is Cryptococcus neoformans. The conditions noted are these: Concentration 32 ug.mL-1, ASSAY_TEST Inhibition of Fungal Growth, detection method Resazurin, Absorption (OD600-OD570), plate type 384well, NBS, CORNING #3640.

Where “and” joins values, the source holds several entries; their conditions need not be identical. Equal entries are not always repeated. Potency and affinity values are given separately.

`CCOC(=O)c1c(C)nc(/N=N/c2nc(C)c(C(=O)OCC)c(-c3ccccc3)c2C#N)c(C#N)c1-c1ccccc1`: the Inhibition – broadly, the change of the read-out against control, counted positive when it falls – in the assay with Klebsiella pneumoniae was 0.93%; in the assay on Candida albicans, -1.11%; in the assay with Cryptococcus neoformans, -2.65%.
The like results for `C#CCN(C)Cc1cc2cc(OCCC3CCN(Cc4ccccc4)CC3)ccc2n1C.Cl` were, in that order, 16.32%, 3.09% and -83.46%.
The like results for `CCOC(=O)C1=C(C)Oc2nc3c(c(N)c2C1c1nccn1C)CCC3` (stereo unspecified) were, in that order, 4.43%, -1.64% and -84.25%.
The like results for `N#Cc1c(Cl)nc(NC2CCN(Cc3ccccc3)CC2)c(C#N)c1-c1ccccc1` were, in that order, 0.34%, -0.87% and -53.1%.
Consider `Cc1nc(NCc2ccccc2)c2cnn(-c3ccccc3)c2n1`, for which the figures for the Inhibition with Klebsiella pneumoniae, with Candida albicans and in the assay on Cryptococcus neoformans were 15.01%, -0.57% and -3.46%, respectively.
The matching figures for `O=C(N/N=C/c1cccc(Cl)c1)c1cc2ccccc2[nH]1`: -14.42%, -0.35% and -2.87%.
Consider `COc1ccc2nc(Cl)c(C=O)cc2c1`, for which the Inhibition in the assay with Klebsiella pneumoniae (32 ug/mL) was -0.34% and -2.5%; with Candida albicans, 7.25% and 8.8%; with Cryptococcus neoformans (32 ug/mL), -8.56% and -8.89%.
Turning to `CCCC(C)NNC(=O)c1cc2ccccc2[nH]1` (stereo unspecified), the results for the Inhibition in the assay with Klebsiella pneumoniae, in the assay on Candida albicans and with Cryptococcus neoformans were -0.18%, 0.67% and -3.77%, respectively.
The matching figures for `COc1ccc2cc(C3C4=C(CC(C)(C)CC4=O)Oc4nc5c(c(N)c43)CCCC5)c(Cl)nc2c1` (stereo unspecified): 5.45%, 7.25% and -9.09%.
The like results for `Cc1nc(Nc2ccccc2)c2cnn(-c3ccccc3)c2n1` were, in that order, 17.53%, 0.68% and -5.65%.
As to `CCOC(=O)c1c(C)nc(NCC2CCN(Cc3ccccc3)CC2)c(C#N)c1-c1ccccc1`, the values for the Inhibition in the assay with Klebsiella pneumoniae, in the assay with Candida albicans and in the assay with Cryptococcus neoformans were 9.84%, 2.46% and -54.17%, respectively.
The like results for `N#Cc1cccnc1Cl` were, in that order, 9.13%, -0.53% and -53.41%.
The like results for `COc1cccc(-c2c(C#N)c(=O)oc3c2ccc2ccccc23)c1` were, in that order, 2.22%, 24.3% and -2.58%.
The like results for `N#Cc1c(Cl)nc(N2CCCCC2)c(C#N)c1-c1ccccc1` were, in that order, -24.06%, 3.22% and -3.56%.
For `c1ccc(COc2ccc3[nH]ccc3c2)cc1`, the figures for the Inhibition in the assay on Klebsiella pneumoniae, in the assay on Candida albicans and in the assay on Cryptococcus neoformans were 11.46%, -1.1% and -1.93%, respectively.
The matching figures for `N#CC1=C(N)Oc2ccc3ccccc3c2C1`: -0.19%, 0.68% and -44.07%.
The like results for `O=C(O)c1c[nH]c2ccccc12` were, in that order, -9.13%, 6.48% and -9.05%.
In the case of `CN(Cc1cn(Cc2ccccc2)nn1)Cc1cc2cc(OCCCC3CCN(Cc4ccccc4)CC3)ccc2n1C`, the Inhibition is 4.39% in the assay with Klebsiella pneumoniae, 2.75% in the assay on Candida albicans and -73.92% in the assay with Cryptococcus neoformans.
With `CSC1=NC(=Cc2cn(C(c3ccccc3)(c3ccccc3)c3ccccc3)c3ccccc23)C(=O)N1C`, the Inhibition is -25.3% in the assay on Klebsiella pneumoniae, -0.44% with Candida albicans and -10.07% with Cryptococcus neoformans.
In the case of `C#CCN1CCc2nc3nc(NC4CCN(Cc5ccccc5)CC4)c(C#N)cc3c(N)c2C1`, the Inhibition in the assay with Klebsiella pneumoniae was 10.49%; in the assay with Candida albicans, 5.66%; with Cryptococcus neoformans it was -17.48%.
The like results for `CN(C)c1nc2nc3c(c(N)c2c(-c2ccccc2)c1C#N)CCCC3` were, in that order, 5.15%, 1.47% and -62.72%.
The matching figures for `C#CCN(C)c1nc(N(C)CC#C)c(C#N)cc1C#N`: 11.71%, 2.14% and -56.65%.
The like results for `C=C1CNc2c(C#N)c(-c3ccccc3)c(C#N)c(=N)n21` were, in that order, 0.65%, 3.22% and -41.17%.
Consider `Cn1c(C(=O)NCc2ccccc2)cc2cc(OCCCC3CCN(Cc4ccccc4)CC3)ccc21`, for which the Inhibition in the assay with Klebsiella pneumoniae was 8.4%; with Candida albicans, 1.62%; in the assay on Cryptococcus neoformans, -77.02%.
The matching figures for `C#CCNc1nc(NCC#C)c(C#N)cc1C#N`: -4.98%, 3.76% and 23.66%.
The matching figures for `COc1cccc(C2c3c(nc4c(c3N)CCCC4)Oc3ccc4ccccc4c32)c1` (stereo unspecified): 7.83%, -0.15% and -0.19%.
The matching figures for `N#Cc1c(N)nc2[nH]nc(N)c2c1-c1ccccc1`: 17.63%, 0.49% and -62.75%.
For the compound `C#CCNc1nc(NCCC2CCN(Cc3ccccc3)CC2)c(C#N)cc1C#N`, the Inhibition in the assay on Klebsiella pneumoniae was -4.95%; in the assay on Candida albicans, 3.57%; in the assay with Cryptococcus neoformans, -89.93%.
With `Cc1ccc(-c2c(C#N)c(N)nc3c2S(=O)(=O)OC3(C)C)cc1`, the Inhibition with Klebsiella pneumoniae was 10.18%; in the assay with Candida albicans, 1.92%; in the assay with Cryptococcus neoformans, -1.83%.
The like results for `COC(=O)C(NC(=O)c1ccccc1)=C(C)c1ccccc1` were, in that order, 19.09%, -0.01% and -1.2%.
The like results for `N#C/C(=C\c1ccccc1Cl)C(=O)c1ccccc1` were, in that order, 13.98%, 10.6% and -6.26%.
The matching figures for `Cc1nc(Nc2ccccc2)c2c(C)nn(-c3ccccc3)c2n1`: -3.39%, -2.39% and -3.19%.
`CCOC(=O)c1cn(C)c2ccccc12`: the Inhibition was 12.15% with Klebsiella pneumoniae, 7.9% in the assay on Candida albicans and -4.62% in the assay with Cryptococcus neoformans.
With `COc1ccc(-c2cc(-c3ccccc3)c(C#N)c(N)n2)cc1`, the Inhibition in the assay with Klebsiella pneumoniae is -4.32%; in the assay with Candida albicans, -5.4%; in the assay with Cryptococcus neoformans, -104.15%.
The like results for `CSC1=NC(=Cc2ccccc2)C(=O)N1C` were, in that order, -0.86%, 3.12% and -9.15%.
The matching figures for `CCOC(=O)C1=C(C)OC(N)=C(C#N)C1c1ccc(F)cc1` (stereo unspecified): 13.44%, 1.48% and -57.32%.
On to `C#CC[n+]1ccccc1N.[Br-]`, for which the Inhibition in the assay with Klebsiella pneumoniae is -10.26%; with Candida albicans, 1.82%; in the assay with Cryptococcus neoformans, -3.96%.
